Compound activity (PubChem BioAssay)
Shiga inhibitor = Shiga toxin inhibition | Vero cells, Shiga toxin protein synthesis inhibition reporter | inhibition, % at 38.7 µM | 9.2% of 290,000 active | AID 2315; in the data active = inhibition mostly above about 28%, no sharp cut-off; inactive = mostly below about 43%; also: 0% is about no effect
Lassa entry inh = Lassa virus entry inhibition; Lassa virus pseudotype entry inhibition, cell reporter; Potency, µM (highest dose often 37.9 µM), for inactives: at the highest dose activity change, negative = inhibition, hits mostly inhibitors; 1.2% of 300,000 active; AID 540256; calls by dose curve; tested in HEK293 cells; also: potency is read from the fitted curve at half-maximal effect; % is scaled to controls: 0 for no effect and ±100 for the full control effect; nearly all actives have a fitted effect of over 50% in size
Cycloheximide cs = counter-screen hit for Shiga toxin inhibitors, cycloheximide; cell reporter, cycloheximide protein synthesis inhibition counterscreen; max response, %; 12% of 300,000 active; in the data active = max response mostly above about 13%, no sharp cut-off; inactive = mostly below about 14%; also: read at 38.3 µM for the half of the compounds with a filed dose; 0% is about no effect
VACV mCherry inh = vaccinia inhibition (mCherry reporter) | Potency, µM (top dose mostly 36.5 µM), inactives show top-dose activity change, negative = inhibition, usual class: inhibitors | AID 720579 | Vaccinia virus mCherry reporter infection, fluorescence | 0.63% of 310,000 active; calls by dose curve; tested in A549 cells; also: potency is read from the fitted curve at half-maximal effect; % is scaled to controls: 0 for no effect and ±100 for the full control effect; nearly all actives have a fitted effect of over 35% in size
Vaccinia Venus = inhibitors of vaccinia virus (Venus reporter). Vaccinia virus Venus reporter expression, fluorescence. Potency, µM (titrated, usually from 36.5 µM), for inactives: top-dose activity change, negative = inhibition, most hits filed as inhibitors. 0.46% of 330,000 active; calls by dose curve; tested in A549 cells; also: potency is read from the fitted curve at half-maximal effect; % is scaled to controls: 0 for no effect and ±100 for the full control effect; nearly all actives have a fitted effect of over 30% in size
MARV entry inh = inhibitors of Marburg virus binding or cell entry; Marburg virus pseudotyped entry inhibition, cell reporter; Potency, µM (series often up to 37.8 µM), without a hit: at the top dose activity change, negative = inhibition, most hits filed as inhibitors; 1.8% of 300,000 active; calls by dose curve; tested in HEK293 cells; also: potency is read from the fitted curve at half-maximal effect; % is scaled to controls: 0 for no effect and ±100 for the full control effect
An asterisk follows results filed as active; i = inactive; ? = inconclusive; nt = not tested or not shown; [ ] = remark or other dose. The sample as a whole holds a higher share of hits than the screen did.

SMILES	Shiga inhibitor	Lassa entry inh	Cycloheximide cs	VACV mCherry inh	Vaccinia Venus	MARV entry inh
CCc1nnc(NC(=O)c2ccc(NC(=O)C(C)C)cc2)s1	99*	nt	41*	nt	nt	nt
Cc1ccccc1C(OCCN(C(C)C)C(C)C)c1ccccc1 (configuration not stated)	3	4µM*	-2	-28%	-24%	?
O=C(NCC(=O)N1CCCC(C(F)(F)F)C1)c1ccc2ccccc2c1 (configuration not stated)	nt	7%	nt	-14%	-7%	4%[46.1 µM]
O=C(COC(=O)c1cnccn1)NCc1ccc(Cl)cc1	-4	24%[46.1 µM]	-3	i	-3%	5%[46.1 µM]
CC1(C)C2CC=C(/C=N/NC(=O)c3ccc(O)cc3)C1C2 (configuration not stated)	68	?	15*	i	-6%	10%[46.1 µM]
Cc1ccc(OCC(=O)N2CCCCCCC2)cc1C	29*	4%[46.1 µM]	21*	i	-8%	?
O=C1c2ccccc2C(=O)C1c1ccnc2ccccc12	93*	?	38*	-15%	2%	7.3µM*
COc1ccc(N2CCN(C(=O)c3cc(-c4cc(OC)ccc4OC)nc4ccccc34)CC2)cc1	-1	?	-1	-29%	-24%	?
COc1ccc(C2=NOC(C(=O)Nc3cccnc3Cl)C2)cc1 (configuration not stated)	6	nt	-2	nt	nt	nt
CC1CC(Nc2ccccc2N)=CC(=O)O1 (configuration not stated)	48*	17%	28*	nt	-4%	18%
CC(c1ccon1)N(C)C(=O)CCc1nnc(Cc2ccc(-c3ccccc3)cc2)o1 (configuration not stated)	40	nt	16*	nt	nt	nt
CC(C)c1ccc(NC(=S)NN2CCOCC2)cc1	48*	1%	23*	-11%	3%	?
COc1ccc(CNC(=O)c2ccc(C)o2)cc1	19	13%	13*	nt	nt	7%
O=C(CSc1nc2ccccc2o1)N1CCCC1	9	5%	13	0%	-9%	12%
COc1ccc(Oc2ccccc2/C=N/O)cc1	-4	-11%	-3	nt	?	?
COc1ccc(NC2=CC(c3ccc(OC)cc3)N(c3ccc(OC)cc3)C2=O)cc1 (configuration not stated)	22	nt	2	nt	nt	nt
O=C(NCCCCCCNC(=O)c1cccs1)c1cccs1	-7	1%	-3	i	-2%	13%[46.1 µM]
CCc1ccc(NC(=O)CC2C(=O)N(c3ccc(C)cc3)C(=O)N2C2CCCC2)cc1 (configuration not stated)	nt	-2%[46.1 µM]	nt	-25%	-3%	-17%[46.1 µM]
COc1cccc(S(=O)(=O)N(C)C[C@H]2OCc3cn(nn3)CCCC(=O)N([C@H](C)CO)C[C@@H]2C)c1	nt	nt	nt	i	-5%	nt
Cn1cnc(Sc2ncnc3nc[nH]c23)c1[N+](=O)[O-]	7	nt	7	nt	nt	nt
COc1cccc(NC(=O)c2ccc3c(c2)C(=O)N(CC2CCCO2)C3=O)c1 (configuration not stated)	40	nt	30*	nt	nt	nt
CC1CCN(Cc2nc(Cl)c3c4c(sc3n2)CCC4)CC1	33	nt	25*	-12%	-18%	nt
CC(Oc1ccc(Cl)cc1Cl)C(=O)Nc1ncccn1 (configuration not stated)	41	?	22*	i	-21%	4%
CCCCCCC[n+]1ccc(/C=C/c2c[nH]c3ccccc23)c2ccccc21	nt	nt	nt	i	i	nt
Cc1ccc(C(=O)Nc2cccc(-c3cn4ccccc4n3)c2)cc1	81*	-27%[46.1 µM]	41*	-10%	-11%	?
SMILES	Shiga inhibitor	Lassa entry inh	Cycloheximide cs	VACV mCherry inh	Vaccinia Venus	MARV entry inh
CCSC1=N/C(=C\c2ccccc2)C(=O)N1c1ccc(OC)cc1	12	-11%	-5	-16%	-12%	-2%
O=c1nc(/C=C/c2ccc(O)c(O)c2)oc2ccccc12	38	-29%	25*	?	-22%	?
COc1cc(=O)n2c(c1C(=O)N(C)Cc1nonc1C)CCN(Cc1cc(C)ccc1C)CC2	nt	nt	nt	-14%	-7%	nt
COc1ccc(-c2cc(C(=O)N3CCN(c4ccccc4F)CC3)c3ccccc3n2)c(OC)c1	-6	?	5	-24%	?	?
COC(=O)c1cccc(-c2cc(Cl)c3c(c2)CC(CNC(=O)c2cccnc2)O3)c1 (configuration not stated)	nt	nt	nt	-9%	0%	nt
NC(=O)c1ccc[n+](Cc2ccc(-c3ccccc3)cc2)c1	-2	?	-3	-15%	3%	30%
O=C(NCCc1ccccc1)c1cc(-c2cccc(Cl)c2)on1	nt	-9%[46.1 µM]	nt	-5%	3%	0%[46.1 µM]
O=C(N/N=C/C(Br)=C/c1ccccc1)c1cccnc1	66*	?	38*	-20%	-23%	?
O=C(Nc1ccc(N2CCN(C(=O)c3ccco3)CC2)cc1)c1cc(Br)ccc1Cl	nt	?	nt	-29%	?	10µM*
COc1ccc2c(Cl)c(C(=O)NCCCn3ccnc3)sc2c1	39	1%	20*	nt	nt	?
